# PubChem BioAssay (EPA / NIEHS)
# Activity calls are given as the source filed them. How the source made its calls: active means hit-call score of the fitted dose curve at least 0.9, where 1 is the maximum; inactive means score below 0.9.
# Legend:
# Details in all cases: primary human HUVEC with PBMC; actives raise or lower the signal
# [1] = read-out: Interleukin-1 alpha (IL1a), IL1A (gene 3552); test: BSK_LPS_IL1a: BioMAP Diversity Plus: LPS Assay for Interleukin-1 alpha (IL1a) Biomarker Activity (AID 2283080)
# Outline: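 Human umbilical vein endothelial cells co-cultured with PBMC and stimulated with LPS; IL-1a measured by ELISA 24 h after dosing. Bidirectional fitting against DMSO; cytotoxicity checked by SRB staining in parallel cultures.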
# [2] = read-out: Monocyte Chemoattractant Protein-1 (MCP1), CCL2 (gene 6347); test: BSK_LPS_MCP1: BioMAP Diversity Plus: LPS Assay for Monocyte Chemoattractant Protein-1 (MCP1) Biomarker Activity (AID 2283081);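 on AC50: secreted MCP-1 protein quantified by ELISA in culture supernatant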
# Outline: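 Human umbilical vein endothelial cells co-cultured with PBMC, LPS-stimulated; secreted MCP-1 measured by ELISA 24 h after compound addition. Bidirectional curve fitting against DMSO baseline; SRB total-protein staining in parallel cultures for cytotoxicity.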
# [3] = BSK_LPS_PGE2: BioMAP Diversity Plus: LPS Assay for Prostaglandin E2 (PGE2) Biomarker Activity (AID 2283082);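 on AC50: secreted prostaglandin E2 measured by ELISA in LPS-stimulated co-culture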
# Outline: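 ELISA read-out of PGE2 from human umbilical vein endothelial cells co-cultured with peripheral blood mononuclear cells under LPS, 24 h post-dose. Gain or loss of signal scored relative to DMSO baseline.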
# [4] = read-out: Macrophage colony-stimulating factor (MCSF), CSF1 (gene 1435); test: BSK_LPS_MCSF: BioMAP Diversity Plus: LPS Assay for Macrophage colony-stimulating factor (MCSF) Biomarker Activity (AID 2283083)
# Outline: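 HUVEC–PBMC co-culture, M-CSF measured by ELISA 24 h after chemical dosing. Fitted in both directions relative to DMSO as negative control; overt cytotoxicity assessed by SRB total-protein staining in parallel cultures.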
# [5] = read-out: Tissue Factor, F3 (gene 2152); test: BSK_LPS_TissueFactor: BioMAP Diversity Plus: LPS Assay for Tissue Factor Biomarker Activity (AID 2283084)
# Outline: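 Human umbilical vein endothelial cells co-cultured with PBMC were dosed with compound. Cell-surface CD142 was measured by ELISA 24 h later. Activity was fitted bidirectionally against DMSO, with SRB total-protein staining in parallel cultures for cytotoxicity.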
# [6] = read-out: Tumor necrosis factor (Homo sapiens) (UniProt P01375); test: BSK_LPS_TNFa: BioMAP Diversity Plus: LPS Assay for Tumour Necrosis Factor alpha (TNFa) Biomarker Activity (AID 2283085);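 on AC50: TNFa protein level quantified by ELISA in the co-culture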
# Outline: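 HUVEC/PBMC co-culture, LPS-stimulated; 24 h post-dose; TNFa by ELISA; gain or loss of signal fitted bidirectionally vs DMSO baseline.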
# [7] = read-out: Vascular cell adhesion molecule 1 (VCAM1), VCAM1 (gene 7412); test: BSK_LPS_VCAM1: BioMAP Diversity Plus: LPS Assay for Vascular cell adhesion molecule 1 (VCAM1) Biomarker Activity (AID 2283086)
# Outline: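 ELISA read-out of VCAM-1 at 24 h post-dosing in an LPS-driven HUVEC/PBMC primary human co-culture; gain or loss of signal fitted bidirectionally against DMSO baseline. Cytotoxicity tracked in parallel cultures by SRB total-protein staining.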
# CD38, CD38 (gene 952) = test: BSK_SAg_CD38: BioMAP Diversity Plus: SAg Assay for CD38 Biomarker Activity (AID 2283087)
# Outline: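 Measures CD38 on a human endothelial/PBMC co-culture driven by SEB and TSST-1, 24 h after compound exposure, using ELISA with fluorescence detection; DMSO defines baseline for bidirectional curve fitting.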
# CD40, CD40 (gene 958) = test: BSK_SAg_CD40: BioMAP Diversity Plus: SAg Assay for CD40 Biomarker Activity (AID 2283088)
# Outline: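 HUVEC plus PBMC co-culture, superantigen-activated, with CD40 read by ELISA 24 h after dosing. Curves fitted in both directions against DMSO. Overt cytotoxicity checked by parallel SRB total-protein staining.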
# CD69, CD69 (gene 969) = test: BSK_SAg_CD69: BioMAP Diversity Plus: SAg Assay for CD69 Biomarker Activity (AID 2283089);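 on AC50: cell surface CD69 protein quantified by ELISA with fluorescence detection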
# Outline: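 ELISA, fluorescence read-out: CD69 on human umbilical vein endothelial cell + PBMC co-culture, 24 h post-dosing. Gain or loss of signal fitted bidirectionally against DMSO baseline.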
# Tumor necrosis factor (Homo sapiens), sequence (P01375 whole entry, looked up): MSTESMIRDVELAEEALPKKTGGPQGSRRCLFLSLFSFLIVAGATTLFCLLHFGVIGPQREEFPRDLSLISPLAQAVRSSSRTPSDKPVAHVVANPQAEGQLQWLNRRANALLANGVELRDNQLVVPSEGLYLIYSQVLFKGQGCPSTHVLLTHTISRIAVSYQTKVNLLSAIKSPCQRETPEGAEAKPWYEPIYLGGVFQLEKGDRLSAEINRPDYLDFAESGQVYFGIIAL
compound,measurement,setting,value
CCC(C)(NC(=O)c1cc(Cl)c(C)c(Cl)c1)C(=O)CCl (centres undefined),AC50,[1],15.9 µM (active)
same,AC50,[2],12.2 µM (active)
same,outcome,[3],inactive
same,AC50,[4],13 µM (active)
same,AC50,[5],5.21 µM (active)
same,AC50,[6],12.3 µM (active)
same,AC50,[7],8.9 µM (active)
same,AC50,"CD38, CD38 (gene 952)",6.39 µM (active)
same,AC50,"CD40, CD40 (gene 958)",7.22 µM (active)
same,AC50,"CD69, CD69 (gene 969)",14.3 µM (active)
COC(=O)c1ccccc1S(=O)(=O)NC(=O)Nc1nc(C)nc(OC)n1,outcome,[1],inactive
same,outcome,[2],inactive
same,outcome,[3],inactive
same,outcome,[4],inactive
same,outcome,[5],inactive
same,outcome,[6],inactive
same,outcome,[7],inactive
same,outcome,"CD38, CD38 (gene 952)",inactive
same,outcome,"CD40, CD40 (gene 958)",inactive
same,outcome,"CD69, CD69 (gene 969)",inactive
O=C(NC(=O)c1c(F)cccc1F)Nc1ccc(OC(F)(F)C(F)OC(F)(F)F)c(Cl)c1 (centres undefined),outcome,[1],inactive
same,outcome,[2],inactive
same,outcome,[3],inactive
same,outcome,[4],inactive
same,outcome,[5],inactive
same,outcome,[6],inactive
same,outcome,[7],inactive
same,AC50,"CD38, CD38 (gene 952)",16.3 µM (active)
same,outcome,"CD40, CD40 (gene 958)",inactive
same,outcome,"CD69, CD69 (gene 969)",inactive
O=C1c2ccccc2C(=O)N1SC(Cl)(Cl)Cl,outcome,[1],inactive
same,outcome,[2],inactive
same,outcome,[3],inactive
same,outcome,[4],inactive
same,outcome,[5],inactive
same,AC50,[6],32 µM (active)
same,outcome,[7],inactive
same,outcome,"CD38, CD38 (gene 952)",inactive
same,outcome,"CD40, CD40 (gene 958)",inactive
same,outcome,"CD69, CD69 (gene 969)",inactive
Cc1[nH]c(=O)n(C(C)(C)C)c(=O)c1Cl,outcome,[1],inactive
same,outcome,[2],inactive
same,outcome,[3],inactive
same,outcome,[4],inactive
same,outcome,[5],inactive
same,outcome,[6],inactive
same,outcome,[7],inactive
same,outcome,"CD38, CD38 (gene 952)",inactive
same,outcome,"CD40, CD40 (gene 958)",inactive
same,AC50,"CD69, CD69 (gene 969)",3.68 µM (active)
Cc1cc(C)nc(NC(=O)NS(=O)(=O)c2ccccc2C(=O)OC2COC2)n1,outcome,[1],inactive
same,outcome,[2],inactive
same,outcome,[3],inactive
same,AC50,[4],0.331 µM (active)
same,outcome,[5],inactive
same,outcome,[6],inactive
same,outcome,[7],inactive
same,outcome,"CD38, CD38 (gene 952)",inactive
same,outcome,"CD40, CD40 (gene 958)",inactive
same,outcome,"CD69, CD69 (gene 969)",inactive
CCOCN(C(=O)CCl)c1c(C)cccc1CC,outcome,[1],inactive
same,AC50,[2],31.2 µM (active)
same,outcome,[3],inactive
same,AC50,[4],23.9 µM (active)
same,outcome,[5],inactive
same,AC50,[6],5.13 µM (active)
same,AC50,[7],20 µM (active)
same,AC50,"CD38, CD38 (gene 952)",27 µM (active)
same,outcome,"CD40, CD40 (gene 958)",inactive
same,AC50,"CD69, CD69 (gene 969)",11.8 µM (active)
O=C(O)CCCOc1ccc(Cl)cc1Cl,outcome,[1],inactive
same,outcome,[2],inactive
same,AC50,[3],15.2 µM (active)
same,outcome,[4],inactive
same,outcome,[5],inactive
same,outcome,[6],inactive
same,outcome,[7],inactive
same,outcome,"CD38, CD38 (gene 952)",inactive
same,outcome,"CD40, CD40 (gene 958)",inactive
same,outcome,"CD69, CD69 (gene 969)",inactive
CCCN(CCC)c1c([N+](=O)[O-])cc(C(F)(F)F)cc1[N+](=O)[O-],outcome,[1],inactive
same,AC50,[2],36.2 µM (active)
same,outcome,[3],inactive
same,AC50,[4],20 µM (active)
same,outcome,[5],inactive
same,outcome,[6],inactive
same,AC50,[7],29.3 µM (active)
same,AC50,"CD38, CD38 (gene 952)",15.2 µM (active)
same,AC50,"CD40, CD40 (gene 958)",29.5 µM (active)
same,AC50,"CD69, CD69 (gene 969)",30.2 µM (active)
Oc1ccc(Cl)cc1Cc1ccccc1,AC50,[1],31.8 µM (active) [middle of 6 runs]
same,AC50,[2],32.5 µM (active) [middle of 7 runs]
same,AC50,[4],29.6 µM (active) [middle of 7 runs]
same,AC50,[5],33.6 µM (active) [middle of 7 runs]
same,AC50,[6],32 µM (active) [middle of 7 runs]
same,AC50,[7],32.5 µM (active) [middle of 6 runs]
same,AC50,"CD38, CD38 (gene 952)",33.6 µM (active) [middle of 6 runs]
same,AC50,"CD40, CD40 (gene 958)",29.4 µM (active) [middle of 6 runs]
same,AC50,"CD69, CD69 (gene 969)",32.7 µM (active) [middle of 7 runs]
C#CCN1C(=O)COc2cc(F)c(N3C(=O)C4=C(CCCC4)C3=O)cc21,outcome,[1],inactive
same,outcome,[2],inactive
same,outcome,[3],inactive
same,outcome,[4],inactive
same,outcome,[5],inactive
same,outcome,[6],inactive
same,outcome,[7],inactive
same,AC50,"CD38, CD38 (gene 952)",14.2 µM (active)
same,outcome,"CD40, CD40 (gene 958)",inactive
same,outcome,"CD69, CD69 (gene 969)",inactive
CC(C)N(C(=O)COc1nnc(C(F)(F)F)s1)c1ccc(F)cc1,outcome,[1],inactive
same,outcome,[2],inactive
same,outcome,[3],inactive
same,outcome,[4],inactive
same,outcome,[5],inactive
same,AC50,[6],12.6 µM (active)
same,outcome,[7],inactive
same,outcome,"CD38, CD38 (gene 952)",inactive
same,outcome,"CD40, CD40 (gene 958)",inactive
same,outcome,"CD69, CD69 (gene 969)",inactive
O=[N+]([O-])c1c(Cl)c(Cl)c(Cl)c(Cl)c1Cl,outcome,[1],inactive
same,outcome,[2],inactive
same,outcome,[3],inactive
same,AC50,[4],22.4 µM (active)
same,outcome,[5],inactive
same,AC50,[6],25.9 µM (active)
same,AC50,[7],25.5 µM (active)
same,outcome,"CD38, CD38 (gene 952)",inactive
same,outcome,"CD40, CD40 (gene 958)",inactive
same,outcome,"CD69, CD69 (gene 969)",inactive
CCc1ccc(C(=O)NN(C(=O)c2cc(C)cc(C)c2)C(C)(C)C)cc1,outcome,[1],inactive
same,outcome,[2],inactive
same,AC50,[3],20 µM (active)
same,outcome,[4],inactive
same,outcome,[5],inactive
same,AC50,[6],14.2 µM (active)
same,outcome,[7],inactive
same,AC50,"CD38, CD38 (gene 952)",30.6 µM (active)
same,outcome,"CD40, CD40 (gene 958)",inactive
same,AC50,"CD69, CD69 (gene 969)",13.5 µM (active)
